According to PMC4552634, “A New Set of Chemical Starting Points with Plasmodium falciparum Transmission-Blocking Potential for Antimalarial Drug Discovery” (PLoS ONE, 2015):
Out of some 13,000 compounds screened, about 3,200 (25%) showed an effect of 50% or more. The list shows a part of the results.

tested on: P. falciparum stage V gametocytes; design: BacTiter-Glo ATP luminescence viability of purified stage V gametocytes in 384-well plates, per cent inhibition versus DMSO; settings: 48 h, 5 µM; inhibitor

Row | SMILES | % Inhibition [%]
1 | O=C(NC1CC1)c1ccc(N2CCCC(COc3ccccc3F)C2)nc1 (stereo not drawn) [TCMDC-134034] | 24.35
2 | Cc1ccc(-c2cc(C(=O)Nc3ccc(S(=O)(=O)N(C)Cc4ccccc4)cc3)[nH]n2)c(O)c1 [TCMDC-125181] | -25.99
3 | Cn1c(CN2CCC(N3CCc4cc(NC(=O)c5ccco5)ccc43)C2)cc2ccccc21 (centres unmarked) [TCMDC-135073] | 32.96
4 | CC(CCc1ccccc1)NCC(O)c1ccc2c3c(cccc13)S(=O)(=O)N2C (stereo not drawn) [TCMDC-131253] | 8.689
5 | CC(CN1CCN(C)CC1)C(=O)Nc1cccc(-c2ccc(-c3nc4ccc(F)cc4[nH]3)cc2)c1 (centres unmarked) [TCMDC-137146] | 77.49
6 | CCOc1cc2c(cc1S(=O)(=O)c1ccc(COc3ccc(C(F)(F)F)cc3)cc1)CCN(C)CC2 [TCMDC-134264] | 39.44
7 | CC(C)c1sc(N2CCN(C)CC2)nc1C(=O)Nc1ccc(F)cc1C(F)(F)F [TCMDC-134300] | 32.87
8 | CC(C)(C)CC(C)(C)c1ccc(O)c(CNC2CCCCC2)c1 [TCMDC-137604] | 41.75
9 | COc1ccc(CCNCCCCCCNCCc2ccc(-c3ccccc3)cc2)cc1OC [TCMDC-131267] | 96.14
10 | CC(=O)Nc1ccc(S(=O)(=O)Nc2c(C)cc(Cc3cnc(N)nc3N)cc2C)cc1 [TCMDC-137632] | -8.406
11 | CCC(C)NS(=O)(=O)c1ccc2nc(Nc3ccc(C)cc3)n(C3CCCCC3)c2c1 (centres unmarked) [TCMDC-136232] | -89.75
12 | Cn1nc(-c2ccc(NC(=O)Nc3cc(C(F)(F)F)cc(C(F)(F)F)c3)c(F)c2)c2cnc(NCCN3CCOCC3)nc21 [TCMDC-141560] | 5.577
13 | CC(C)C[C@H](NC(=O)c1cc2ccccc2s1)C(=O)N[C@H]1CCN(Cc2ccc(OCCN3CCNCC3)c3ccccc23)C1 [TCMDC-140289] | 107.5
14 | COc1ccc(-c2cccc(NC(=O)c3ccc(Cl)cc3)c2)cc1CNC(C)C [TCMDC-132603] | 87.48
15 | COc1ccc(Nc2nc(NN=Cc3cc(Cl)ccc3O)nc(Nc3ccccc3)n2)cc1 [TCMDC-124115] | 59.23
16 | CC(C)[C@H](NC(=O)c1ccc(O)c(-c2ccc(Cl)c(Cl)c2)c1)C(=O)NCCN1CCCC1 [TCMDC-140828] | 38.9
17 | C[C@H](NC(=O)C1CCCC1)C(=O)Nc1ccc(-c2ccc(-c3nc4ccc(C(F)(F)F)cc4[nH]3)cc2)cc1 [TCMDC-137052] | -25.16
18 | CN(C)c1ccc(N2C(N)=NC(N)=NC23CCCC3)cc1 [TCMDC-123607] | 9.069
19 | Cc1cccc2[nH]c(-c3cccc(-c4cccc(NC(=O)c5ccc(C(N)=O)cc5)c4)c3)nc12 [TCMDC-132192] | -7.489
20 | CC(=O)C1(c2ccccc2)CCN(CCC2(c3ccc(Cl)c(Cl)c3)CN(C(=O)C3CCCC3)CCO2)CC1 (centres unmarked) [TCMDC-135325] | -42.49
21 | Cc1ccc2c(N/N=C/c3cccc([N+](=O)[O-])c3)cc(C)nc2c1 [TCMDC-142072] | 87.02
22 | C=CCOC(=O)N1CCC(CNCc2ccc(-c3ccc(-c4nc5cc(C(F)(F)F)ccc5[nH]4)cc3)cc2)C1.O=C(O)C(F)(F)F (centres unmarked) [TCMDC-133041] | -74.05

Row | SMILES | % Inhibition [%]
23 | O=C(Nc1cccc(CN2CCCN(Cc3ncc[nH]3)CC2)c1)c1ccc(-c2ccccc2)cc1 [TCMDC-141849] | 12.11
24 | COc1cccc(NC(=O)Nc2ccc(-c3oc(C(=O)NCC(c4ccccc4)N(C)C)cc3-c3ccncc3)cc2)c1 (centres unmarked) [TCMDC-135783] | -10.27
25 | CC1CCCN(C(=O)c2cc(-c3ccccn3)nc3c(Cl)cccc23)C1 (centres unmarked) [TCMDC-125218] | 20.47
26 | CC(C)CC1c2[nH]c3ccccc3c2CCN1C(=O)CCc1ccccc1 (centres unmarked) [TCMDC-123996] | -45.79
27 | CS(=O)(=O)NCCCNCc1cccc(-c2ccc(-c3nc4ccccc4[nH]3)s2)c1.O=C(O)C(F)(F)F [TCMDC-133088] | 4.156
28 | COc1cccc(-c2cnc(-c3ccncc3)nc2C2CCN(Cc3ccc(NC(C)=O)cc3)CC2)c1 [TCMDC-124592] | 1.604
29 | CC(C)(C)c1ccc(CNCC(C)(C)c2nc(-c3ccc(Cl)c(O)c3)c(-c3ccnc(N)n3)[nH]2)cc1 [TCMDC-141165] | 3.988
30 | O=C(NC1CCN(CCN2CCc3ccccc3CC2)CC1)c1ccc(-c2ccc(C(F)(F)F)cc2)cc1 [TCMDC-138831] | -7.885
31 | CN1CCN(CCCN(Cc2csc(-c3ccc(CNCc4ccccc4)cc3)n2)S(=O)(=O)c2ccccc2Cl)CC1 [TCMDC-141603] | 99.67
32 | O=C(/C=C/c1cc(C(F)(F)F)ccc1F)N1CCC(CN2CCC(c3c[nH]c4ccccc34)CC2)CC1 [TCMDC-139857] | -24.43
33 | Cc1cc(N2CCOCC2)nc(Nc2ccc(NC(=O)c3cccc4ccccc34)cc2)n1 [TCMDC-124962] | 3.103
34 | CCC(C)CN1CCN(c2ccc(NC(=O)c3cccs3)cc2)C(C)C1 (centres unmarked) [TCMDC-134996] | 6.92
35 | O=C(/C=C/c1ccc(Cl)c(Cl)c1)NCCCCCN1CCN(C(=O)Nc2ccc(C(F)(F)F)cc2)CC1 [TCMDC-135734] | -55.55
36 | Cc1ccc(F)c(OCC2CCCN(c3ccc(C(=O)NC4CC4)cn3)C2)c1 (centres unmarked) [TCMDC-134035] | 18.85
37 | COc1ccc([N+](=O)[O-])cc1N(Cc1ccccc1-c1ccccc1)S(=O)(=O)c1ccc(C(F)(F)F)cc1[N+](=O)[O-] [TCMDC-141596] | 92.47
38 | CC1CN(c2ccc(NC(=O)c3ccc(F)cc3)cc2)CCN1Cc1cccc(F)c1 (centres unmarked) [TCMDC-135016] | 10.14
39 | Cc1ccccc1C1CCN(C2CCC(NC(=O)/C=C/c3c(F)ccc(F)c3F)CC2)CC1 (centres unmarked) [TCMDC-133512] | -94.66
40 | N#Cc1ccc(OCCN(Cc2ccccc2C(F)(F)F)c2ccc(C#N)c(C(F)(F)F)c2)cc1 [TCMDC-132799] | 28.83
41 | COc1cccc(-c2ccc(C(=O)NC3CCN(Cc4ccc(C(C)(C)C)cc4)CC3)s2)c1 [TCMDC-134353] | -20.06
42 | CCN(CC)CCN(Cc1ccc(-c2ccc(C(F)(F)F)cc2)cc1)C(=O)c1c[nH]c2ccc(Br)cc12 [TCMDC-141557] | 106.7
43 | COc1cc2nc(C)nc(Nc3ccc(Oc4ccccc4)cc3)c2cc1OC [TCMDC-131940] | 0.7535
44 | COc1cc(OC)c(NC(=O)COc2ccc(C)cc2)cc1Cl [TCMDC-123682] | 23.04
